Molecules are shown by their SMILES. Calls of active or inactive are those of the source. How the source made its calls: active means hit-call score of the fitted dose curve at least 0.9, where 1 is the maximum; inactive means score below 0.9.

Experiment [1] in a line: ATG_E_Box_CIS: Attagene CIS-FACTORIAL HepG2 Assay for human Enhancer Box (E-box) (AID 2282936). The settings on record: HepG2 E-box cis-reporter transcription, actives raise or lower the signal. The procedure, abridged:
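Multiplexed CIS reporter system in transiently transfected HepG2 cells measures native transcription factor activity. Reporter RNA after 24 h exposure is profiled by RT-PCR-capillary electrophoresis.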

Experiment [2] is described as follows: ATG_M_61_CIS: Attagene CIS-FACTORIAL HepG2 Assay for M61 Transcription Factor (Internal Marker) (AID 2282937). The following applies: HepG2 Attagene CIS-FACTORIAL M61 internal marker reporter; actives raise or lower the signal. A digest of the protocol:
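Human liver HepG2, transient MRTU transfection (cis promoter elements), 24 h compound. Total RNA → oligo(dT) RT → PCR → FAM label → HpaI → CE. Internal background marker; bidirectional fitting, DMSO = baseline.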

The nature of experiment [3]: ATG_EGR_CIS: Attagene CIS-FACTORIAL HepG2 Assay for human Early Growth Response 1 (EGR1) (AID 2282938). The settings on record: HepG2 Attagene CIS-FACTORIAL EGR reporter mRNA; actives raise or lower the signal. The procedure, abridged:
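Transient transfection of human HepG2 with multiple cis-regulated reporter units, chemical exposure 24 h, total RNA isolated. Reverse transcription, PCR, fluorescent labelling and capillary electrophoresis quantify reporter transcripts; activity fitted bidirectionally against DMSO.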

Experiment [4] is described as follows: ATG_M_19_CIS: Attagene CIS-FACTORIAL HepG2 Assay for M19 Transcription Factor (Internal Marker) (AID 2282939). The following applies: HepG2 Attagene CIS-FACTORIAL M19 internal marker reporter; actives raise or lower the signal. A digest of the protocol:
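Signals come from fluorescence of labelled reporter-specific PCR fragments resolved by capillary electrophoresis, following 24 h treatment of HepG2 cells transfected with cis-promoter reporter units; activity was fitted in both directions relative to DMSO.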

Experiment [5] can be described thus: ATG_ERE_CIS: Attagene CIS-FACTORIAL HepG2 Assay for Estrogen Response Element (ERE) (AID 2282940). The settings on record: HepG2 ERE cis-reporter, Attagene RNA transcript; actives raise or lower the signal. A digest of the protocol: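 Fluorescence of capillary-separated, FAM-labelled reporter cDNA fragments indicates reporter mRNA levels in HepG2 cells exposed to chemicals for 24 h. Transient transfection with cis-regulated units; data fitted in both directions against DMSO.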

Experiment [6] is described as follows: ATG_Ets_CIS: Attagene CIS-FACTORIAL HepG2 Assay for human Erythroblast Transformation Specific (ETS) (AID 2282941). The settings on record: HepG2 ETS cis-reporter transcription, actives raise or lower the signal. A digest of the protocol: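 Steps: transfect HepG2 with multiple reporter units; treat compound 24 h; isolate RNA, DNase-treat, reverse-transcribe; PCR-amplify, label with 6-FAM, digest with HpaI; separate by capillary electrophoresis. Activity fitted both directions versus DMSO.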

Experiment [7] concerns the target Hepatocyte nuclear factor 3-beta (Homo sapiens) (UniProt Q9Y261). Description: ATG_FoxA2_CIS: Attagene CIS-FACTORIAL HepG2 Assay for human Forkhead box A2 (FOXA2) (AID 2282942). The settings on record: HepG2 cis-reporter transcription factor activity, 24 h; actives raise or lower the signal. The procedure, abridged: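 Transient MRTU transfection of HepG2 liver cells; 24 h treatment; total RNA → oligo(dT) RT → PCR → FAM primer extension → HpaI cut → CE. Bidirectional fit vs DMSO.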

The nature of experiment [8]: ATG_FoxO_CIS: Attagene CIS-FACTORIAL HepG2 Assay for human Forkhead box O (FoxO) (AID 2282943). The settings on record: HepG2 Attagene cis-reporter, FoxO element, mRNA; actives raise or lower the signal. A digest of the protocol: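 Values reflect reporter mRNA induction or loss in HepG2 cells 24 h post-dosing, fitted bidirectionally with DMSO as negative control and baseline. Detection used RT-PCR and fluorescence capillary electrophoresis.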

A short description of experiment [9]: ATG_GLI_CIS: Attagene CIS-FACTORIAL HepG2 Assay for human Zinc Finger Protein GLI1 (AID 2282945). The following applies: HepG2, Attagene cis-factorial reporter mRNA, GLI element; actives raise or lower the signal. The procedure, abridged: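 HepG2 cells transiently transfected with cis-promoter multiplexed reporter units report endogenous transcription factor activity. After 24 h chemical exposure, reporter mRNA was quantified by RT-PCR, 6-FAM labelling, HpaI digestion and capillary electrophoresis, with bidirectional fitting against DMSO.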

Experiment [10] in a line: ATG_GRE_CIS: Attagene CIS-FACTORIAL HepG2 Assay for human Glucocorticoid Response Elements (GRE) (AID 2282947). The following applies: HepG2 GRE cis-reporter, Attagene multiplex mRNA; actives raise or lower the signal. The procedure, abridged:
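Following 24 h chemical exposure of transiently transfected HepG2 cells, total RNA was reverse-transcribed and reporter cDNA amplified, fluorescently labelled and sized by capillary electrophoresis. Signal gain or loss was fitted relative to DMSO vehicle.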

A short description of experiment [11]: ATG_ISRE_CIS: Attagene CIS-FACTORIAL HepG2 Assay for human Interferon Regulatory Factor 1 (IRF1) binding to an Interferon-Stimulated Response Element (ISRE) (AID 2282948). The following applies: HepG2 ISRE cis-reporter (Attagene), mRNA transcription readout; actives raise or lower the signal. The procedure, abridged:
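Transfected HepG2 (multiple reporter transcription units, cis elements) dosed 24 h. RNA → oligo(dT) RT → PCR → 6-FAM primer extension → HpaI → CE. DMSO = negative control/baseline.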

Experiment [12] can be described thus: ATG_M_32_CIS: Attagene CIS-FACTORIAL HepG2 Assay for M32 Transcription Factor (Internal Marker) (AID 2282949).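 Further: background control marker of the multiplexed CIS panel rather than a real target.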 The following applies: HepG2 Attagene cis-factorial M32 reporter, mRNA; actives raise or lower the signal. A digest of the protocol:
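HepG2 cells transiently transfected with multiplexed cis-regulated reporter units, dosed 24 h. Reporter mRNA quantified by RT-PCR, 6-FAM labelling, HpaI digestion and capillary electrophoresis; bidirectional fit vs DMSO.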

Experiment [13] is described as follows: ATG_M_06_CIS: Attagene CIS-FACTORIAL HepG2 Assay for M06 Transcription Factor (Internal Marker) (AID 2282950). The following applies: HepG2 Attagene CIS-FACTORIAL M06 internal marker reporter; actives raise or lower the signal. The procedure, abridged:
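HepG2 liver cells, 24 h exposure. Reporter transcripts from transfected cis-element constructs quantified by RT-PCR/capillary electrophoresis fluorescence. Bidirectional curve fit against DMSO.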

For experiment [14], the target named is Hypoxia-inducible factor 1-alpha (Homo sapiens) (UniProt Q16665). Description: ATG_HIF1a_CIS: Attagene CIS-FACTORIAL HepG2 Assay for human Hypoxia Inducible Factor 1 (HIF1A) (AID 2282951). The settings on record: HepG2 Attagene cis-factorial HIF1a reporter transcription; actives raise or lower the signal. The procedure, abridged: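 Transient MRTU transfection of human HepG2 liver cells, 24 h compound treatment, then total RNA isolation, oligo(dT) reverse transcription, PCR amplification, fluorescent labelling and capillary electrophoresis of reporter fragments. Gain or loss relative to DMSO.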

Experiment [15] concerns the target Hepatocyte nuclear factor 6 (Homo sapiens) (UniProt Q9UBC0). Nature of the experiment: ATG_HNF6_CIS: Attagene CIS-FACTORIAL HepG2 Assay for human Hepatocyte Nuclear Factor 6 (HNF6) (AID 2282952). The settings on record: HepG2 Attagene cis-factorial HNF6 reporter transcription; actives raise or lower the signal. A digest of the protocol: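 HepG2 cells transiently transfected with cis-element-driven multiplexed reporter units measuring endogenous transcription factor activity. After 24 h exposure, reporter mRNA quantified by RT-PCR, FAM-labelled fragments and capillary electrophoresis; bidirectional fitting versus DMSO.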

In experiment [16] the target is Heat shock factor protein 1 (Homo sapiens) (UniProt Q00613). Nature of the experiment: ATG_HSE_CIS: Attagene CIS-FACTORIAL HepG2 Assay for human Heat Shock Transcription Factor 1 (HSE) (AID 2282953). The settings on record: HepG2 HSE cis-reporter, Attagene RNA transcription; actives raise or lower the signal. The procedure, abridged:
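Endogenous transcription factor activity captured via cis-promoter reporter units transfected into HepG2; treatment lasted 24 h. Fluorescence intensity of reporter fragments analysed with bidirectional curve fitting, DMSO baseline.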

Experiment [17] in a line: ATG_MRE_CIS: Attagene CIS-FACTORIAL HepG2 Assay for human Metal Responsive Element (MRE) (AID 2282954). The settings on record: HepG2 MRE cis-reporter transcription, Attagene multiplex; actives raise or lower the signal. The procedure, abridged:
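Step one: transfect HepG2 with cis-regulated reporter units. Step two: dose 24 h. Step three: isolate RNA, RT-PCR, 6-FAM label, HpaI digest, capillary electrophoresis. Fit bidirectionally to DMSO.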

Experiment [18] is described as follows: ATG_PBREM_CIS: Attagene CIS-FACTORIAL HepG2 Assay for human Phenobarbital-responsive Enhancer Module (PBREM) (AID 2282955). The settings on record: HepG2 PBREM cis-reporter, Attagene multiplexed transcription; actives raise or lower the signal. A digest of the protocol:
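Endogenous transcription factors in human liver HepG2 cells drive a PBREM cis-element reporter, whose transcript level after 24 h treatment is quantified by RT-PCR with capillary electrophoresis; activity fitted in both directions against DMSO.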

Experiment [19] in a line: ATG_GATA_CIS: Attagene CIS-FACTORIAL HepG2 Assay for human GATA Binding Protein (AID 2282944). The settings on record: HepG2 GATA cis-element reporter, Attagene multiplex mRNA; actives raise or lower the signal. The procedure, abridged: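 After transfecting HepG2 cells with multiple cis-regulated reporter units, chemicals are dosed for 24 h; isolated RNA undergoes RT-PCR and fluorescent labeling before capillary electrophoresis, with activity expressed against DMSO.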

Experiment [20] addresses Bile acid receptor (Homo sapiens) (UniProt Q96RI1). Nature of the experiment: ATG_IR1_CIS: Attagene CIS-FACTORIAL HepG2 Assay for human Nuclear Receptor Subfamily 1 Group H Member 4 (NR1H4), IR1 submotif (AID 2282946). The following applies: IR1 reporter transcription, actives raise or lower the signal. A digest of the protocol:
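Transient MRTU transfection, HepG2; 24 h dosing; RNA → RT-PCR → 6-FAM primer extension → HpaI digest → capillary electrophoresis fluorescence. Gain/loss of signal fitted relative to DMSO.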

Hypoxia-inducible factor 1-alpha (Homo sapiens), sequence (Q16665 whole entry, looked up, the tested form may be a part): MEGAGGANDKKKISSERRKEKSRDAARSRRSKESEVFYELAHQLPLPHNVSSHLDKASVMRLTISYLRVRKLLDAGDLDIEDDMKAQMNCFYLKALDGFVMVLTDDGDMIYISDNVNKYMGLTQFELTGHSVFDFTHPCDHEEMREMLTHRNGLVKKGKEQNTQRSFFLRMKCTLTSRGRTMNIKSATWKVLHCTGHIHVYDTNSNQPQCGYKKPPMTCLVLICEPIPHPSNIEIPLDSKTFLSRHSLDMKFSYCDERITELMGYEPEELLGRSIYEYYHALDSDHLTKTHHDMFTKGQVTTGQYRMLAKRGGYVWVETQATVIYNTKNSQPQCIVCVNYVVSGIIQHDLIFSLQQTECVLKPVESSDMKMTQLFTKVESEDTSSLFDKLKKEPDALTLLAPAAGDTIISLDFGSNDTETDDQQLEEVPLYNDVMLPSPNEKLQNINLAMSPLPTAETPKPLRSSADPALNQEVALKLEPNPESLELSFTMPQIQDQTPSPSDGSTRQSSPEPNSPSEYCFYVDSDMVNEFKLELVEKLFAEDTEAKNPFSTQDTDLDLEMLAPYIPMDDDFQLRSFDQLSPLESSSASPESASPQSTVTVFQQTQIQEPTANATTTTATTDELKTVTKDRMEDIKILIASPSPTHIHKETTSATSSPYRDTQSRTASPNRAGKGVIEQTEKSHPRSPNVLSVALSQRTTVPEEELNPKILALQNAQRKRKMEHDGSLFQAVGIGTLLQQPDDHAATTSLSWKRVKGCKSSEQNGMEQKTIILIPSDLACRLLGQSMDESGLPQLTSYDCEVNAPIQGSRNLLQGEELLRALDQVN
Hepatocyte nuclear factor 6 (Homo sapiens), sequence (Q9UBC0 whole entry, looked up, the tested form may be a part): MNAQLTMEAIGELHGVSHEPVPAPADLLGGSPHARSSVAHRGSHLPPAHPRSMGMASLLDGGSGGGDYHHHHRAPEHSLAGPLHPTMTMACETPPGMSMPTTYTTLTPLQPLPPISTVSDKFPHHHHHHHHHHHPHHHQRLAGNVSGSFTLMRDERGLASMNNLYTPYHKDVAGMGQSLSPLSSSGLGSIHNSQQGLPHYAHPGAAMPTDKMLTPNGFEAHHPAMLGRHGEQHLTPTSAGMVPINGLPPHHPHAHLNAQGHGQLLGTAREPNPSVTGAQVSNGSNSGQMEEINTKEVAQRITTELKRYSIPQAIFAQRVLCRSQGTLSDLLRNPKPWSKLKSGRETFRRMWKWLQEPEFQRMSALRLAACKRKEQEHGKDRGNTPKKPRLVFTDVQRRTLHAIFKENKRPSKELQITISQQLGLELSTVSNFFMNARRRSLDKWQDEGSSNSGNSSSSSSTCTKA
Hepatocyte nuclear factor 3-beta (Homo sapiens), sequence (Q9Y261 whole entry, looked up): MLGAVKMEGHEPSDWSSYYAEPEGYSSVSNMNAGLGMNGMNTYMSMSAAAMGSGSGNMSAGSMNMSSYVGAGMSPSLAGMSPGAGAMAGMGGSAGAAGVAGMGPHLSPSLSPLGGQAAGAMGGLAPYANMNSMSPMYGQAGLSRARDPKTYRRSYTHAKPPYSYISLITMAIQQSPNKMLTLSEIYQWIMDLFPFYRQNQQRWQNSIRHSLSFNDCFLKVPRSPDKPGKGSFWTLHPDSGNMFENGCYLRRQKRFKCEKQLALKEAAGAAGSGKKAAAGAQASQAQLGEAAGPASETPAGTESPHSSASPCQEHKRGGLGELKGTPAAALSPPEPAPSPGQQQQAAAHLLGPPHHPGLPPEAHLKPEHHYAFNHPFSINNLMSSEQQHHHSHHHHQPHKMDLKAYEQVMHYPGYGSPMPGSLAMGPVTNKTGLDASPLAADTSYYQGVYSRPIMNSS
Heat shock factor protein 1 (Homo sapiens), sequence (Q00613 whole entry, looked up, the tested form may be a part): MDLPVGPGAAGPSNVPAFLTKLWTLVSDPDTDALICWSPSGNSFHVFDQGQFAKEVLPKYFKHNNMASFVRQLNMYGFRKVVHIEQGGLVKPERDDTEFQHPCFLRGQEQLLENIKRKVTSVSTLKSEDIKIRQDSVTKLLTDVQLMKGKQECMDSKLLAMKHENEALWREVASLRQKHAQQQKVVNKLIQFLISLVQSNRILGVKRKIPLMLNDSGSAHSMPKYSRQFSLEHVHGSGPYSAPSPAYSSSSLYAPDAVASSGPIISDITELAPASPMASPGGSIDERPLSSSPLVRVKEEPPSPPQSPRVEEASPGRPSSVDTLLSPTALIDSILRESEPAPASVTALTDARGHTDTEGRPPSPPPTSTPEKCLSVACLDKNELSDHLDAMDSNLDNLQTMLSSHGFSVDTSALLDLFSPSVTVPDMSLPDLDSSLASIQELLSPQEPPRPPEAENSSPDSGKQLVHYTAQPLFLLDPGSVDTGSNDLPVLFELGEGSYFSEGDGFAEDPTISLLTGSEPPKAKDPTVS
Bile acid receptor (Homo sapiens), sequence (Q96RI1 whole entry, looked up): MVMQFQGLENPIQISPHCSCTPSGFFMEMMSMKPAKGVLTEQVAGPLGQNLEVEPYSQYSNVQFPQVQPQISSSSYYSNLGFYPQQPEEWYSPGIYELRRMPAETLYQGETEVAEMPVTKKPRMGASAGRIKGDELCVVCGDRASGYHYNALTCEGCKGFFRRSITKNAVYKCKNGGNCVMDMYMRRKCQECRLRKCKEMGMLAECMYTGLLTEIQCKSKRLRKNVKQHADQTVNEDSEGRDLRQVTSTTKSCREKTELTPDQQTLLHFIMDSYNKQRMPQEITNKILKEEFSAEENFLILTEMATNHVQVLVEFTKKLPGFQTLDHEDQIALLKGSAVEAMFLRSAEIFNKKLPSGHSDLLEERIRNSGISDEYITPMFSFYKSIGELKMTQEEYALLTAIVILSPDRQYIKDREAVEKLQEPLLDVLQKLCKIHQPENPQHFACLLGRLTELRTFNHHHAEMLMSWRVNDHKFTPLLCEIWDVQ

By AC50 is commonly meant the concentration at which the activity in the assay is half-maximal. Take `CCCCC(CC)COC(=O)c1ccccc1` (stereo not drawn): the outcome in [1], in experiment [2], in experiment [3], in experiment [4], in experiment [6] and in experiment [7] was inactive. Also, the call in [8], in experiment [9], in experiment [10], in [11], in [12] and in experiment [13] was inactive. Besides, the outcome in experiment [14], in experiment [15], in experiment [16], in [17] and in [18] was inactive. The AC50 in experiment [5] was 37300 nM (active).

Take `COc1cc(C)ccc1C(C)C`: the outcome in experiment [1], in experiment [2], in experiment [3], in experiment [4], in experiment [6] and in [7] was inactive. Also, the outcome in experiment [8], in experiment [19], in experiment [9], in experiment [20], in experiment [11] and in experiment [12] was inactive. In addition, the compound was called inactive in experiment [13], in experiment [14], in experiment [15], in experiment [16] and in experiment [17].

In the case of `C=C1[C@H]2CC[C@@H]3[C@H]2C(C)(C)CCC[C@]13C`, the outcome in [1], in experiment [2], in experiment [3], in experiment [4], in experiment [6] and in [7] was inactive. For the same compound, the result in experiment [8], in experiment [19], in experiment [9], in [20], in [10] and in [11] was inactive. Moreover, the outcome in [12], in experiment [13], in experiment [14], in experiment [15], in experiment [16] and in experiment [17] was inactive. In addition, the outcome in experiment [18] was inactive.

As for `CN(C)CCCN(C)C`, the result in experiment [1], in experiment [2], in experiment [3], in experiment [4], in experiment [6] and in [7] was inactive. Also, the result in [8], in experiment [19], in experiment [9], in experiment [10], in experiment [11] and in experiment [13] was inactive. Moreover, the outcome in experiment [14], in experiment [15], in experiment [16] and in experiment [17] was inactive.

With `O=Nc1ccc(O)cc1`, the result in experiment [1], in experiment [2], in experiment [3], in experiment [4], in [6] and in experiment [7] was inactive. The compound was classed as inactive in experiment [8], in experiment [19], in [9], in experiment [10], in experiment [11] and in [12]. The outcome in experiment [13], in experiment [14], in experiment [15], in experiment [16], in experiment [17] and in experiment [18] was inactive.

As for `C=CC(=O)OCCOC1C2CCC1C1CC=CC12` (stereo not drawn), the result in experiment [1], in experiment [2], in experiment [3], in [4], in experiment [6] and in [7] was inactive. Also, the compound was called inactive in [8], in experiment [19], in experiment [9], in experiment [20], in experiment [10] and in experiment [11]. Further, the compound was called inactive in experiment [12], in [13], in [14], in experiment [15], in experiment [16] and in [17].

For the compound `CCCCCCCC[N+](C)(CCCCCCCC)CCCCCCCC`, the result in experiment [1], in [2], in experiment [3], in experiment [4], in experiment [6] and in [7] was inactive. The outcome in experiment [8], in [19], in experiment [9], in experiment [10], in experiment [11] and in experiment [13] was inactive. Also, the outcome in experiment [15], in experiment [16] and in experiment [18] was inactive. For the same compound, the figures for the AC50 in experiment [14] and in [17] were 0.753 nM (active) and 2150 nM (active), respectively.

Values taken from PubChem BioAssay (EPA / NIEHS).
